# Measurements reported in the supplement of paper PMC12494721.
# Structures can show the parent of a compound that is named as a salt.
# Tested on: Clostridium sporogenes DSM 1664
# Test: growth (OD595) fold change vs plate DMSO controls (fold change (ratio)); higher = more growth
# Conditions: incubation time: 27 h, anaerobic, 37 °C
# Summary of the method: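 To obtain OD, 595 nm absorbance readings were blank-subtracted, corrected for compound background using 20 µM compound solutions in water, and multiplied by a calibration factor of 5. They came from 96-well mGAM cultures grown anaerobically for 27 h at 37 °C and shaken before reading. Growth is the fold change relative to the median of plate DMSO controls. Two biological replicates were averaged, and fold changes above 1.5 were set to NA.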
row,Compound,growth
1,CN1CCCN=C1/C=C/c1cccc(O)c1 [Oxantel pamoate] (20 µM),1.1
2,COC(=O)[C@H](c1ccccc1Cl)N1CCc2sccc2C1 [Clopidogrel] (20 µM),1.01
3,CCCCCCCCCCCCCCCCCCCCCC(=O)Nc1ccn([C@@H]2O[C@H](CO)[C@@H](O)[C@@H]2O)c(=O)n1 [Enocitabine] (20 µM),0.978
4,CN(C)CCCN1c2ccccc2[S+]([O-])c2ccc(Cl)cc21 (centres undefined) [Chlorpromazine Sulfoxide] (20 µM),0.948
5,CCN(CC)CCOC(=O)C1(c2ccc([N+](=O)[O-])cc2)CCCC1 [Nitrocaramiphen hydrochloride] (20 µM),0.793
6,COc1ccc(CC2c3cc(OC)c(OC)cc3CC[N+]2(C)CCC(=O)OCCCCCOC(=O)CC[N+]2(C)CCc3cc(OC)c(OC)cc3C2Cc2ccc(OC)c(OC)c2)cc1OC (centres undefined) [Atracurium besylate] (20 µM),0.945
7,O=C(O)C[C@H](O)C[C@H](O)/C=C/c1c(C2CC2)nc2ccccc2c1-c1ccc(F)cc1 [Pitavastatin calcium] (20 µM),1.08
8,CC(Cc1cccc(C(F)(F)F)c1)NCCOC(=O)c1ccccc1 (centres undefined) [Benfluorex] (20 µM),1.08
9,S=c1[nH]cnc2nc[nH]c12 [Mercaptopurine] (20 µM),1.07
10,CC(C(=O)O)c1ccc(N2Cc3ccccc3C2=O)cc1 (centres undefined) [Indoprofen] (20 µM),1.13
11,C[C@@H](O[C@H]1OCCN(Cc2n[nH]c(=O)[nH]2)[C@H]1c1ccc(F)cc1)c1cc(C(F)(F)F)cc(C(F)(F)F)c1 [Aprepitant] (20 µM),1.21
12,Cc1nnc(NS(=O)(=O)c2ccc(N)cc2)s1 [Sulfamethizole] (20 µM),0.987
13,O=C(Cn1c(=O)sc2ccc(Cl)cc21)N1CCN(CCO)CC1 [Tiaramide Hydrochloride] (20 µM),0.912
14,Clc1ccc(COC(Cn2ccnc2)c2ccc(Cl)cc2Cl)c(Cl)c1 (centres undefined) [Miconazole] (20 µM),1.25
15,Cc1cn[nH]c1 [Fomepizole] (20 µM),0.879
16,CC[C@H]1OC(=O)[C@H](C)[C@@H](O[C@H]2C[C@@](C)(OC)[C@@H](O)[C@H](C)O2)[C@H](C)[C@@H](O[C@@H]2O[C@H](C)C[C@H](N(C)C)[C@H]2O)[C@](C)(OC)C[C@@H](C)C(=O)[C@H](C)[C@@H](O)[C@]1(C)O [Clarithromycin] (20 µM),0
17,CCCC(=O)OCOC(=O)C1=C(C)NC(C)=C(C(=O)OC)C1c1cccc(Cl)c1Cl (centres undefined) [Clevidipine] (20 µM),0.828
18,CC[N+](CC)(CC(=O)Nc1c(C)cccc1C)Cc1ccccc1 [Denatonium benzoate] (20 µM),0.911
19,COc1cc(/C=C/C(=O)N2CCN(CC(=O)N3CCCC3)CC2)cc(OC)c1OC [Cinepazide maleate] (20 µM),1.13
20,COC(=O)C1=C(C)NC(C)=C(C(=O)O[C@H]2CCN(Cc3ccccc3)C2)[C@H]1c1cccc([N+](=O)[O-])c1 [Barnidipine Hydrochloride] (20 µM),0.993

row,Compound,growth
1,COCCCOc1ccnc(C[S+]([O-])c2nc3ccccc3[nH]2)c1C (centres undefined) [Rabeprazole sodium salt] (20 µM),1.24
2,CN(C)[C@@H]1C(=O)C(C(N)=O)=C(O)[C@@]2(O)C(=O)C3=C(O)c4c(O)ccc(Cl)c4[C@@H](O)[C@H]3C[C@@H]12 [Demeclocycline hydrochloride] (20 µM),0
3,O=C1[C@H]2CCCC[C@H]2C(=O)N1CCCCN1CCN(c2nsc3ccccc23)CC1 [Perospirone hydrochloride] (20 µM),1.12
4,CC1=C(/C=C/C(C)=C/C=C/C(C)=C/C(=O)O)C(C)(C)CCC1 [Retinoic acid] (20 µM),1.05
5,C[N+]1(C)CCC(OC(=O)C(O)(c2ccccc2)C2CCCC2)C1 (centres undefined) [Glycopyrrolate bromide] (20 µM),0.836
6,COc1ccc2cc([C@H](C)C(=O)O)ccc2c1 [(S)-Naproxen] (20 µM),1.04
7,C1CCC(C(CC2CCCCN2)C2CCCCC2)CC1 (centres undefined) [Perhexiline maleate] (20 µM),1.14
8,COc1ccc(-c2cc(=O)c3c(O)cc(O[C@@H]4O[C@H](CO[C@@H]5O[C@@H](C)[C@H](O)[C@@H](O)[C@H]5O)[C@@H](O)[C@H](O)[C@H]4O)cc3o2)cc1O [Diosmin] (20 µM),1.12
9,CC(C)N1CCN(c2ccc(OCC3COC(Cn4cncn4)(c4ccc(Cl)cc4Cl)O3)cc2)CC1 (centres undefined) [Terconazole] (20 µM),1.12
10,CCCCNc1ccc(C(=O)OCCN(C)C)cc1 [Tetracaine hydrochloride] (20 µM),1.06
11,CCC(=O)OCC(=O)[C@@]1(OC(=O)CC)[C@H](C)C[C@H]2[C@H]3[C@H]([C@@H](O)C[C@@]21C)[C@@]1(C)C=CC(=O)C=C1C[C@H]3Cl [Alclometasone dipropionate] (20 µM),1.15
12,C#CCN(C)CCCOc1ccc(Cl)cc1Cl [Clorgyline hydrochloride] (20 µM),1.02
13,CCCCS(=O)(=O)N[C@@H](Cc1ccc(OCCCCC2CCNCC2)cc1)C(=O)O [Tirofiban hydrochloride] (20 µM),0.927
14,CC(C)CN(C[C@@H](O)[C@H](Cc1ccccc1)NC(=O)O[C@H]1CCOC1)S(=O)(=O)c1ccc(N)cc1 [Amprenavir] (20 µM),1.1
15,CC[C@H](C)C(=O)O[C@H]1C[C@@H](C)C=C2C=C[C@H](C)[C@H](CC[C@@H]3C[C@@H](O)CC(=O)O3)[C@H]21 [Lovastatin] (20 µM),1.13
16,CN(C)CCN(Cc1ccc(Cl)cc1)c1ccccn1 [Chloropyramine hydrochloride] (20 µM),0.894
17,COC(c1ccccc1)(c1ccccc1)[C@H](Oc1nc(C)cc(C)n1)C(=O)O [Ambrisentan] (20 µM),0.967
18,O=C(O)CCC(=O)Nc1ccc(S(=O)(=O)Nc2nccs2)cc1 [Succinylsulfathiazole] (20 µM),1.03
19,CN(C)CCC=C1c2ccccc2C=Cc2ccccc21 [Cyclobenzaprine hydrochloride] (20 µM),0.862
